# Measurements from ChEMBL document CHEMBL4513216, “Probing the Open Global Health Chemical Diversity Library for Multistage-Active Starting Points for Next-Generation Antimalarials” (ACS Infect Dis, 2020).
# The whole screen tested about 65,000 compounds, of which about 2,100 (3.2%) showed an effect of 50% or more. The median lay at about -52%. Only a selection was taken, and strong results are over-represented in it overall.
# Test system: Plasmodium falciparum
# Assay: Screen against P. falciparum Asexual Blood Stage (ABS), at 5uM
# Assay type: functional, Dd2
# Settings: tested at 5 uM
row,SMILES,INHIBITION
1,COCCN(CC1CC1)c1nc(CCN)nc2sc(C)c(C)c12,77.5%
2,CN(C)[C@@H]1CCN(C(=O)Cc2cccs2)[C@H]1Cc1ccncc1,-51.7%
3,Cc1ccc(C(=O)N[C@H]2CN(CCO)C[C@@H]2C2CC2)cc1Cl,52.2%
4,Fc1cccnc1N1CCOCC2(CCCNC2)C1 (stereo not drawn),34.8%
5,NCC1Cc2cccc(-c3ccc(O)c(F)c3)c2O1 (stereo not drawn),82.9%
6,Cc1ccc2c(n1)N(C)CCN(CCN1CCCC1)C2,-5.37%
7,Cc1ccc(CN2CCC3(CC2)CCN(Cc2ccoc2)CC3)cc1,92.7%
8,CC[C@H]1CN2CC[C@H]1C[C@@H]2CNCc1ccc(OC)cc1,7%
9,CC(C)N(C)C(=O)C1CCC2(CCNCC2)O1 (stereo not drawn),-214%
10,Cc1noc(C)c1CN1CCO[C@H]2CN(Cc3cnn(C)c3)C[C@H]21,13.9%
11,CCc1cc(CN(C)C(=O)CN2CC(c3ccccc3)CC2=O)on1 (stereo not drawn),-13.6%
12,Cc1cc(-c2cnc(N3CCCC3)nc2C(C)C)on1,10.2%
13,Cc1cccc(CN2CC[C@H]3[C@@H]2CC(=O)N3CC2CC2)n1,-122%
14,C1=C(c2c[nH]c3ncccc23)CCN(Cc2nnc(C3CC3)o2)C1,-48.5%
15,Cc1noc(C)c1CN1C[C@H](OCC(=O)N(C)C)[C@H]2COC[C@H]21,-85.8%
16,CCN1CCC2(CC1)CC(Nc1ncccn1)CO2 (stereo not drawn),-11%
17,CCNC(=O)CCC(=O)NC(C)Cc1ccccc1Br (stereo not drawn),-67.5%
18,CCCc1nc(N2CCCC3(CCNC3)C2)c2cnn(C)c2n1 (stereo not drawn),-53.5%
19,c1cnc(N2C[C@H]3CN(CC4CCOC4)C[C@H]3C2)nc1 (stereo partly drawn),-53%
20,CC(C)(C)c1cn(C[C@H]2CC3CCN2C[C@@H]3C(=O)NC2CC2)nn1 (stereo partly drawn),-148%
21,c1cncc(-c2noc(CN3CCc4cncnc4C3)n2)c1,72.9%

row,SMILES,INHIBITION
1,CC(Cn1cncn1)NCc1csc2c1CCCC2 (stereo not drawn),-42.7%
2,O=C1CC[C@H]2[C@@H](CCN2Cc2ccco2)N1,-46.7%
3,N#Cc1ccc(NCCc2n[nH]c(=O)[nH]2)cc1Cl,-36.1%
4,COCCN(C)C(C)Cc1ccccc1OC (stereo not drawn),23.6%
5,c1cnn(CC2CCN(c3nc(C4CC4)nc4c3CCNCC4)CC2)c1,91%
6,CCOc1ccc(Cl)cc1C1CCCN1 (stereo not drawn),87.7%
7,CS(=O)(=O)N[C@@H]1CN(Cc2ccncc2)C[C@@H]2CCCO[C@@H]21,-73%
8,O=C(c1cn(Cc2ccccc2)c2ncccc12)N1CCOCC1,-68.2%
9,Cc1csc(CN2C[C@@H]3CN(C)CCO[C@@H]3C2)n1,-19.5%
10,CCN1CCN(c2ccc(F)cc2C(C)NCc2ccccn2)CC1 (stereo not drawn),85.6%
11,CN(C)c1nc2c(c(NCc3cc(O)ncn3)n1)CCCC2,89.4%
12,Clc1ccccc1C1(c2ccnc(C3CCCC3)n2)CCNCC1,83%
13,CC(=O)N1CCCC(c2ccc(N3CCN(C)CC3)cn2)C1 (stereo not drawn),-0.837%
14,O=C(N[C@H]1COC[C@@H]1N1CCCC1)c1csc(Cc2ccccc2)n1,-21.2%
15,O=C1C[C@@H]2CC[C@H](CN1)N2C1CCOCC1,-0.465%
16,C[C@H]1C[C@@H]2CCN(CC3CCOCC3)C[C@H]2O1,-49.5%
17,CCO[C@@H]1CC[C@H]2[C@H]1OCCN2CC1CCC1,-47.6%
18,O[C@@]1(CNCCCNc2cccnc2)CCCN2CCCC[C@@H]21,-52.8%
19,CCS(=O)(=O)N1CCOC2(CCCN(Cc3ccccn3)C2)C1 (stereo not drawn),-69.2%
20,O=C1N(Cc2ccncc2)CCC12CCCNC2 (stereo not drawn),-59.6%
21,CC1CN(C)CCN1C(=O)COc1cccc(Oc2ccccn2)c1 (stereo not drawn),-65.8%

row,SMILES,INHIBITION
1,COc1cc(CNC(C)Cn2cccn2)cc(OC)c1 (stereo not drawn),-72.2%
2,Cc1n[nH]c2c1C(c1cnn(C)c1)SCC(=O)N2 (stereo not drawn),-51.7%
3,CC(Cn1cncn1)NCc1n[nH]c2c1CCCCC2 (stereo not drawn),-49.3%
4,COc1ccc(Cl)cc1CC(=O)N1CCN(CC(C)O)CC1 (stereo not drawn),-132%
5,c1cncc(COC[C@H]2CC[C@H]3[C@H](CCN3Cc3nccs3)O2)c1,-35.5%
6,Cc1cccc(CN2CCC[C@@H]3CN(C(=O)c4ccco4)C[C@@H]32)n1,-73.5%
7,c1ccc(CO[C@@H]2C[C@H]3CN(c4ncccn4)CCN3C2)cc1,-95.6%
8,N#Cc1ccc(CNCC2(c3ccccc3)CCOCC2)cc1,83%
9,O=C(Nc1ccccc1)[C@H]1C[C@H]2CN(Cc3cccnc3)C[C@@H]1O2,-15%
10,Cn1cc(CN2CCN(CC3(c4ccccc4)CC3)CC2)cn1,78.9%
11,Cc1cc(-c2cc(S(=O)(=O)N3C[C@H](C4CC4)[C@@H](N)C3)c(C)s2)on1,71.2%
12,Cc1cnn(CC(C)NCc2ccc(C#N)cc2)c1 (stereo not drawn),-64.7%
13,Cc1nocc1C(=O)N1CCOC2(COCCN(C(C)C)C2)C1 (stereo not drawn),-62.3%
14,CCC(=O)N1CCN(Cc2cnc(C)nc2)[C@H]2CS(=O)(=O)C[C@H]21,-106%
15,CN1CCO[C@@H]2CN(C(=O)c3ccc4ncccc4c3)CC[C@@H]2C1,-46.1%
16,CCN1c2ccc(-c3cncn3CCCn3ccnc3C)cc2CC1C (stereo not drawn),86.6%
17,COc1cccc(CNC(C)Cn2cccn2)c1OC (stereo not drawn),-22.3%
18,O=C1[C@H]2CN(Cc3cccs3)C[C@H]2CN1c1cncnc1,-85.7%
19,CO[C@H]1CN(C(C)C)C[C@@H]1NC(=O)Nc1ccc(C(F)(F)F)cc1,71.5%
20,FC(F)(F)c1cccc(C2(CNCc3cc[nH]c3)CCOCC2)c1,75.1%
21,O=C1OCCC1N1CCN(C(=O)Cc2ccccc2Cl)CC1 (stereo not drawn),-47.5%
